From PubChem BioAssay
Activity calls are given as the source filed them.

Legend:
[1] = tested on: Plasmodium falciparum Sir2 (PF13_0152, Sir2A); test: Plasmodium falciparum Sir2A binding compounds – biochemical, small-molecule microarray, 635 nm fluorescence, primary screen (AID 1098); settings: fluorescence 635 nm, higher = more signal;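 further: score merges spot fluorescence intensity with its signal-to-noise ratio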
[2] = probe aDKK1 binding to arrayed compounds – biochemical, biotinylated probe, 635/667 nm fluorescence, primary screen (AID 1099); settings: small-molecule microarray, higher = more signal;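 further: score merges 667nm spot fluorescence with signal to noise across triplicate slides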
[3] = probe aCHRDL2 binding to arrayed compounds – biochemical, biotinylated probe, 635/667 nm fluorescence, primary screen (AID 1100); settings: small-molecule microarray, higher = more signal
[4] = change in splice reporter luminescence, either direction, cell-based, HEK293, spliceosome inhibition project, primary screen (AID 1101); settings: HEK293 splicing luciferase reporter, 24 h, higher = more signal, called active from +8 up or from −8 down;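 further: HEK293 cells carrying a splicing-competent luciferase reporter gene; test concentration not given here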
[5] = molecular target: Fibroblast growth factor 10 (Homo sapiens) (UniProt O15520); test: compounds binding fibroblast growth factor 10 – biochemical, small-molecule microarray, 635 nm fluorescence, primary screen (AID 1102); settings: FGF10 binding, fluorescence 635 nm, higher = more signal
[6] = tested on: glycogen synthase kinase-3 (GSK3A per assay name; protocol says GSK3B); test: compounds binding glycogen synthase kinase-3 – biochemical, small-molecule microarray, 635 nm fluorescence, GSK3A, primary screen (AID 1103); settings: fluorescence 635 nm, higher = more signal; further: the record names both GSK3A and GSK3B
[7] = molecular target: Epidermal growth factor receptor (Homo sapiens) (UniProt P00533); test: compounds binding epidermal growth factor receptor – biochemical, small-molecule microarray, 635 nm fluorescence, primary screen (AID 1104); settings: EGFR binding, higher = more signal;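 further: score merges 667 nm emission intensity with spot signal to noise over triplicate slides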
[8] = molecular target: Follistatin-related protein 3 (Homo sapiens) (UniProt O95633); test: compounds binding follistatin-related protein 3 – biochemical, small-molecule microarray, 635 nm fluorescence, primary screen (AID 1105); settings: FSTL3 binding, higher = more signal;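 further: score merges emission near 667 nm and signal to noise per printed spot across three slides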
[9] = molecular target: Dickkopf-related protein 1 (Homo sapiens) (UniProt O94907); test: small molecules binding DKK1 protein – biochemical, small-molecule microarray, 635 nm fluorescence scan, primary screen (AID 1106); settings: higher = more signal;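 further: score merges emission near 667 nm with signal to noise over three replicate slides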
[10] = tested on: Inhibin beta A chain (activin A); test: small molecules binding activin A – biochemical, small-molecule microarray, 635 nm fluorescence scan, primary screen (AID 1107); settings: INHBA, higher = more signal;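 further: mouse activin A protein probed at 4.33 µg/mL on printed slides; score merges bound-protein fluorescence near 667 nm with spot signal-to-noise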
[11] = tested on: Human papillomavirus type 1a protein E7 (residues 44-93); test: small molecules binding HPV E7 44-93 – biochemical, small-molecule microarray, residues 44-93, 635 nm fluorescence, primary screen (AID 1108); settings: fluorescence 635 nm, higher = more signal;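 further: E7 fragment applied at 1 µg/mL in TBST for 1 h at 4 C; score combines spot fluorescence with its signal to noise ratio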
[12] = hepatitis C replication reporter changes, two-sided – Huh7 cells, luciferase reporter, HCV replication inhibitor project, primary screen (AID 1109); settings: Huh7 HCV replicon luciferase reporter, 48 h; higher = more signal;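 further: huh7 hepatoma cells harbouring a luciferase neomycin HCV replicon reporter; luciferase luminescence as measure of HCV replicon replication; test concentration not given here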
[13] = molecular target: Left-right determination factor 2 (Homo sapiens) (UniProt O00292); test: small molecules binding LEFTY2 protein – biochemical, small-molecule microarray, 635 nm fluorescence scan, primary screen (AID 1110); settings: higher = more signal
[14] = molecular target: Calmodulin-1 (Homo sapiens) (UniProt P0DP23); test: small molecules binding calmodulin-1 with EGTA – biochemical, small-molecule microarray, Cy5-labelled CALM1, profiling panel (AID 1111); settings: Cy5-CALM1 binding fluorescence, higher = more signal;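 further: labelled calmodulin applied in Tris saline Tween buffer holding calcium plus EGTA and DTT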
[15] = molecular target: Calmodulin-1 (Homo sapiens) (UniProt P0DP23); test: small molecules binding Ca-loaded calmodulin-1 – biochemical, small-molecule microarray, Cy5-labelled CALM1, plus calcium, artefact control for SMM control-protein annotation, profiling panel (AID 1112); settings: Cy5-CALM1 binding fluorescence, higher = more signal;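 further: score merges spot fluorescence with signal to noise from triplicate slides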
[16] = probe aWnt5a binding to arrayed compounds – biochemical, biotinylated probe, 635/667 nm fluorescence, primary screen (AID 1113); settings: small-molecule microarray, higher = more signal;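 further: score merges 667 nm fluorescence intensity with signal-to-noise per printed feature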
[17] = probe aShh binding to arrayed compounds – biochemical, biotinylated probe, 635/667 nm fluorescence, primary screen (AID 1114); settings: small-molecule microarray, higher = more signal;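 further: probe is biotin-labelled aShh protein from a stem cell growth factor screen; measures binding of labelled protein to compounds printed on the slide; score merges feature fluorescence at 667 nm with signal-to-noise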
[18] = probe aNog binding to arrayed compounds – biochemical, biotinylated probe, 635/667 nm fluorescence, primary screen (AID 1115); settings: small-molecule microarray, higher = more signal;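 further: probe is biotinylated aNog protein used at 0.15 µg/mL for 1 h at 4 C; z-score combines 667 nm fluorescence of each spot with its signal to noise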
[19] = molecular target: Torsin-1A-interacting protein 1 (Homo sapiens) (UniProt Q5JTV8); test: compound microarray binding of lysate hLAP1 – cell lysate, small-molecule microarray, COS7 lysate, 635/667 nm fluorescence, primary screen (AID 1116); settings: 635 nm fluorescence, higher = more signal
[20] = molecular target: Alpha-bungarotoxin (Bungarus multicinctus) (UniProt P60615); test: compounds binding labelled alpha-BTX control protein – biochemical, small-molecule microarray, Alexa647 label, 635/667 nm fluorescence, artefact control for SMM control protein annotation, profiling panel (AID 1117); settings: alpha-BTX-A647 binding fluorescence, higher = more signal
Sequence of Alpha-bungarotoxin (Bungarus multicinctus) (P60615 whole entry, looked up): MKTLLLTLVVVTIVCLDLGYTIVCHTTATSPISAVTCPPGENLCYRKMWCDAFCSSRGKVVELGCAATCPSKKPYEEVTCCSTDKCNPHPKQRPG

Sequence of Fibroblast growth factor 10 (Homo sapiens) (O15520 whole entry, looked up): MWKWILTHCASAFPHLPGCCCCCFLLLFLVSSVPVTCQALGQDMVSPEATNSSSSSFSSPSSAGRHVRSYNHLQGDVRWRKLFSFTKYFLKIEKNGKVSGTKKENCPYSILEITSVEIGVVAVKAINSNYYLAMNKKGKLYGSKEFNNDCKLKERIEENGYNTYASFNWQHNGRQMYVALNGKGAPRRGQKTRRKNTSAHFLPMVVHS
Sequence of Follistatin-related protein 3 (Homo sapiens) (O95633 whole entry, looked up): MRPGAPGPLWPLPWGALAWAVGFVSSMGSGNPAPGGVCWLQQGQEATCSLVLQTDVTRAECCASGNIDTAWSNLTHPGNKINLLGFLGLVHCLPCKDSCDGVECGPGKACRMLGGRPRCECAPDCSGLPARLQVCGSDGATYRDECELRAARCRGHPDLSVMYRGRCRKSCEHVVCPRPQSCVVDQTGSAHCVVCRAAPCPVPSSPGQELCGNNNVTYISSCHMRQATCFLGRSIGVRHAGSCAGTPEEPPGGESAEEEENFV
Sequence of Torsin-1A-interacting protein 1 (Homo sapiens) (Q5JTV8 whole entry, looked up): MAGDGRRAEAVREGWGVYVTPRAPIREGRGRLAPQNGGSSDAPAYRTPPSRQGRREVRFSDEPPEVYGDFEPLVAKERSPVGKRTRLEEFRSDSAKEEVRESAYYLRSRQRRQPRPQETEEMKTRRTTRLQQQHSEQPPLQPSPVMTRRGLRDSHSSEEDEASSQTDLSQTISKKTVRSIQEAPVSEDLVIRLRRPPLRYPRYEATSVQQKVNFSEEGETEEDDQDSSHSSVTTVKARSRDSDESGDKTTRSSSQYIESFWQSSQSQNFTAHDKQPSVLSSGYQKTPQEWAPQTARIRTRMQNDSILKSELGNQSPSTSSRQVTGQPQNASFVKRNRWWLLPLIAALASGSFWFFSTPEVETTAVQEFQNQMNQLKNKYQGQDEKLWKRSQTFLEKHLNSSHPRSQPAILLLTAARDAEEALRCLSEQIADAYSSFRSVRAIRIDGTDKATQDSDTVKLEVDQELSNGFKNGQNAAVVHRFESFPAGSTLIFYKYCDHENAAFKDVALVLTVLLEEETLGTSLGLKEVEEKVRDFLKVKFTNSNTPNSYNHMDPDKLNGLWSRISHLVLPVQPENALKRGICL
Sequence of Left-right determination factor 2 (Homo sapiens) (O00292 whole entry, looked up): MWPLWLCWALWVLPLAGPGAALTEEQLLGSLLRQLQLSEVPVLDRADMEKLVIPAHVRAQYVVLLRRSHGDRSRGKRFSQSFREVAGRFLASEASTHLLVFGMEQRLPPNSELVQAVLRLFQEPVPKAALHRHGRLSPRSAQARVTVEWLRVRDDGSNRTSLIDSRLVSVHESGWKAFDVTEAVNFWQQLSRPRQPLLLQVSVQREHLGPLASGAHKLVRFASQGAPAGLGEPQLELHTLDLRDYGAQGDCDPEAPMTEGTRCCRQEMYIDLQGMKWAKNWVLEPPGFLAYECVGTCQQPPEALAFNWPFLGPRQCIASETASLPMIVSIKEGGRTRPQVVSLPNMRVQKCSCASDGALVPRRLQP
Sequence of Dickkopf-related protein 1 (Homo sapiens) (O94907 whole entry, looked up): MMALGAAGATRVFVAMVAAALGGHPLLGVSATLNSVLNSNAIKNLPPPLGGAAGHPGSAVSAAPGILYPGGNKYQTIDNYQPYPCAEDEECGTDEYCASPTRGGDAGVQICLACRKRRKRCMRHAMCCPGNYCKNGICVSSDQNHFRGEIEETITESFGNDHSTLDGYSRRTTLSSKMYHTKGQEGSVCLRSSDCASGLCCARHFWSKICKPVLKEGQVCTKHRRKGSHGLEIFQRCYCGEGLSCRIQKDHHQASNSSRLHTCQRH
Sequence of Epidermal growth factor receptor (Homo sapiens) (P00533 whole entry, looked up): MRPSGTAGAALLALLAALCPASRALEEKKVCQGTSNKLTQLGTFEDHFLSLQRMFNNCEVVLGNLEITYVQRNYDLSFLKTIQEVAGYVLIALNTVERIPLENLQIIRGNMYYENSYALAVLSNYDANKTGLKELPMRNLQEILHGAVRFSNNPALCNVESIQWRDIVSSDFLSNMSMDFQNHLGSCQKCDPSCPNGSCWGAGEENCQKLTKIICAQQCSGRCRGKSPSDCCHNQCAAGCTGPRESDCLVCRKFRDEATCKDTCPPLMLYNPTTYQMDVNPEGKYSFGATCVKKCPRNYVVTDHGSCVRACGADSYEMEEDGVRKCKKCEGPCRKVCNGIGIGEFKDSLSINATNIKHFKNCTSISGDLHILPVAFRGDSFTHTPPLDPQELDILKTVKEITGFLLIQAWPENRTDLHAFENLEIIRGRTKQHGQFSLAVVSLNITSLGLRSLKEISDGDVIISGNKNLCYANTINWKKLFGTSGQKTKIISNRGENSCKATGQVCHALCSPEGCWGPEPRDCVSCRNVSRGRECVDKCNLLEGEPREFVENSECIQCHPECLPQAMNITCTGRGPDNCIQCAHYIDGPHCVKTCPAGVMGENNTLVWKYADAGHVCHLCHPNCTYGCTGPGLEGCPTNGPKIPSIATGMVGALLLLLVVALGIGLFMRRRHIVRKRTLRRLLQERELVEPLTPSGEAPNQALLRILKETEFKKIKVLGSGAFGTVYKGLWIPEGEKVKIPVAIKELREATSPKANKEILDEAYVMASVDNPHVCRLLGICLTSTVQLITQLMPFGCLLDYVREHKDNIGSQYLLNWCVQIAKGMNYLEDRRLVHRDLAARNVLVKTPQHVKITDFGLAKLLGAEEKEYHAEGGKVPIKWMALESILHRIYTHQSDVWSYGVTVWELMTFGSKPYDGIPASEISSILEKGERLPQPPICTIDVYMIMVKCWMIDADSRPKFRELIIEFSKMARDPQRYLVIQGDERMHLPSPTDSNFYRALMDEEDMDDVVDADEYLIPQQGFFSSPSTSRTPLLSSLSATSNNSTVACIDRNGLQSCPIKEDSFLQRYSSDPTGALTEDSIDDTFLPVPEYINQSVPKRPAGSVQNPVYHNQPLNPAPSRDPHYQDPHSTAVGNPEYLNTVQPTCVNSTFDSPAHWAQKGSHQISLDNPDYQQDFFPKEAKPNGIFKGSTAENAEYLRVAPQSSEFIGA

Row | SMILES | composite z-score [1] | composite z-score [2] | composite z-score [3] | z-score [4] | composite z-score [5] | composite z-score [6] | composite z-score [7] | composite z-score [8] | composite z-score [9] | composite z-score [10] | composite z-score [11] | z-score [12] | composite z-score [13] | composite z-score [14] | composite z-score [15] | composite z-score [16] | composite z-score [17] | composite z-score [18] | composite z-score [19] | composite z-score [20]
1 | Cc1ccc(N2C(=O)c3ccccc3[C@@H](C(=O)NCc3ccccc3)[C@@H]2c2ccc(CO)cc2)nc1 | -0.566 | 0.601 | 1.01 | -1.47 (inactive) | 0.329 | -1.13 | -0.446 | -0.526 | 0.251 | 1.71 | -0.752 | -0.139 | -0.292 | -0.869 | -0.313 | -0.148 | 0.901 | -0.361 | 0.776 | -0.326
2 | O=C1O[C@H](c2ccccc2)[C@H](c2ccccc2)N2[C@H]1[C@@H](C(=O)Nc1nc3ccccc3s1)[C@]1(C(=O)Nc3ccc(C#CC4=CCCCC4)cc31)[C@H]2c1ccccc1OCCO | 1.51 | -0.0804 | -0.262 | -1.69 (inactive) | 1.14 | 1.02 | 0.516 | 1.27 | 0.574 | 0.345 | 1.35 | -1.67 | 0.59 | 1.31 | 0.149 | -0.0714 | -0.263 | 0.184 | 0.715 | 1.04
3 | Cc1ccccc1C(O)C1C=CC2C(=O)N(c3ccccc3)C(=O)C2N1Nc1ccc(C#N)cc1 (stereo not given) | 1.56 | 1.35 | 1.4 | 0.898 (inactive) | 1.16 | 1.3 | 0.832 | 1.05 | 0.311 | 0.958 | 1.22 | -0.15 | 0.588 | 2.68 | 1.27 | 0.24 | 0.333 | 2.26 | 3.02 | 1.94
4 | CCCCCCc1nc(-c2cc(C)c(OC)c(C)c2)cc2c1[Si](C(C)C)(C(C)C)O[C@H]2c1ccccc1 | -0.717 | -0.268 | 0.122 | 0.399 (inactive) | -0.915 | -0.849 | -0.394 | -0.677 | -0.302 | 0.621 | -0.57 | 0.115 | -0.607 | -0.482 | 0.244 | -0.197 | 0.0278 | -0.0755 | -0.872 | 0.117
5 | CO[C@H]1COC(=O)[C@@H](Cc2ccccc2)NC(=O)[C@@H](C)COC(=O)CC=C[C@@H]1C | 0.318 | -0.63 | -1.46 | 0.105 (inactive) | 0.42 | -0.0524 | 0.954 | 0.439 | 0.913 | 1.31 | -0.661 | 0.413 | 0.831 | -2.36 | -2.14 | -0.133 | -0.124 | -0.234 | -0.0159 | -0.39
6 | C#CCCCON=C1C[C@@H](O)[C@@H](O)[C@@H]2[C@@H]3C(=O)N(Cc4ccc5c(c4)OCO5)C(=O)[C@@H]3CC[C@H]12 | 0.419 | -0.254 | -0.463 | -0.16 (inactive) | 1.34 | 0.253 | 0.328 | 0.578 | 0.59 | -0.345 | 1.36 | -0.0463 | 0.774 | 0.601 | -0.783 | -0.0735 | 0.0796 | -0.326 | 1.34 | 0.24
